According to the supplement of paper PMC3334620:
Over roughly 33,000 sequences, “E-score (-0.5 to 0.5)” has its median near -0.035; the highest 2% begin near 0.34. Many of the other results were omitted from the sample, so the highest values are more common in it than they were.

Molecular target: T1, Mot3 (UniProt P54785)
T1 sequence: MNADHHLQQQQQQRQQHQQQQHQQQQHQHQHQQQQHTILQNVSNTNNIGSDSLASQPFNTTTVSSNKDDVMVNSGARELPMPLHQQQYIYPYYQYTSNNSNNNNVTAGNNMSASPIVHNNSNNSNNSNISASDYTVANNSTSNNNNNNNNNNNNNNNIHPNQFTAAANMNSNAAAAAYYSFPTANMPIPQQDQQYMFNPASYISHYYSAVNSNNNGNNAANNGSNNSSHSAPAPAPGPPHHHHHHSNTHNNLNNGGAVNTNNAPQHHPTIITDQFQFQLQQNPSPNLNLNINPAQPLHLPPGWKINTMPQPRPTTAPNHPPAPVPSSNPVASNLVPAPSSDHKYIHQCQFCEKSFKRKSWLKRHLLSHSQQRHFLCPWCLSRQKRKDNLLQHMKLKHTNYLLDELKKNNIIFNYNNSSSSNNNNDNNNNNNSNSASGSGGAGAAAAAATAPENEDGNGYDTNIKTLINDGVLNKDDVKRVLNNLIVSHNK
Assay: PBM E-score (8-mer binding enrichment) (E-score (-0.5 to 0.5)); higher = stronger / more preferred TF binding
Details: protein concentration: 200 nM; construct: GST-full length
Method: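 Universal 'all 10-mer' protein binding microarrays (Agilent AMADID 015681) probed with GST-tagged S. cerevisiae TFs (full-length or DBD) made by in vitro transcription/translation (PURExpress), about 100-200 nM. Bound TF was detected with fluorescent anti-GST. Each ungapped 8-mer (which stands for itself and its reverse complement) is scored by the PBM enrichment score (E-score), a modified Wilcoxon-Mann-Whitney statistic from -0.5 to +0.5, computed with the Universal PBM Analysis Suite. Scale: above 0.35 generally sequence-specific binding.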

Sequence | PBM E-score
TACATGTA | 0.408
ATACCTTA | -0.0699
AACACAAA | 0.22
GACGCCCA | -0.158
CCGTGTCG | 0.126
AATCTATG | -0.00189
AGGCACTA | 0.484
AGGGTAAT | -0.0805
AGTCTATA | -0.0584
GAGGGAAA | -0.199
ATTACACA | 0.438
TGGAACAA | 0.136
AAAAGGTC | -0.161
GCATTACA | 0.35
TATACGAA | 0.0446
CACGGATG | 0.0568
AGGAAAGA | 0.282
GGTGCCTA | 0.492
CGTGTCAC | 0.157
GTGTGTAA | 0.394
CCCCTACA | 0.0392
GTCGTGTA | 0.376
CACCTACA | 0.227
GAGTCGAA | -0.0456
TGGCAACA | 0.118

Sequence | PBM E-score
AAATGCCA | -0.105
CACAACAG | 0.181
AGGATTGC | -0.0652
ATCCTGAA | 0.0408
TCCTCCAA | -0.0985
GCATTCTA | 0.0333
CTTTGTAA | 0.355
GACGGTTA | -0.0411
ATTACGCG | 0.377
CCTCTGAC | -0.145
TGGGCACA | 0.356
ACGTGTCT | 0.14
AAGCACTG | -0.0039
ATGTGCTG | 0.147
CTACATAA | 0.228
GCACCTCC | -0.215
GTCAGGAA | 0.277
AGGCAAAC | 0.482
ACACTTAC | 0.188
ACACGGTA | 0.34
AGGAACGC | 0.451
CTGCAGGC | 0.406
ATGGTTGA | -0.153
TGCAGGCA | 0.484
GATACACA | 0.14

Sequence | PBM E-score
ACCATGTA | 0.404
AGGTAACA | 0.357
GGGCAAAC | 0.0101
ACGGTACT | -0.207
CTTCAAGC | -0.0397
AGGTAATC | 0.344
CACGTGTA | 0.383
AATGTAGA | 0.221
AGATGTTA | 0.158
AGCACCGA | -0.168
ACATGCGG | 0.175
GCACACCA | 0.143
ATCGTGTG | 0.204
GATTACGC | 0.23
AAGGTATT | 0.16
CAACAGTG | -0.0633
GATGTTAA | 0.268
ATACACAT | 0.3
AGTAGGAA | 0.403
CACAGGTA | 0.352
AAGCGAGT | -0.0166
CACGTGAA | 0.183
ATGTAAAG | 0.411
AAATGTAC | 0.227
CTACACGC | 0.356

Sequence | PBM E-score
AAAGCGTA | 0.0441
AACCTGCA | 0.0857
AGGTAACC | 0.321
TATTTACA | 0.386
GACACGAA | 0.145
TGATCCAA | -0.071
CAGCAACC | -0.184
AGCGTGAA | -0.0361
TAATTATA | 0.206
ACCGCTCC | -0.258
AGTGCCGG | 0.0259
GCAGTCAC | 0.305
CGGCATCA | -0.0726
CTGCCTTC | 0.2
AACACGTT | 0.365
CCATCTAG | -0.0951
ATATACGA | 0.14
GTAATCCA | 0.225
AATACCCC | -0.248
CCATCTGC | -0.272
CGTTAAAA | 0.151
AATGAGCC | -0.238
CTTAAGCA | 0.104
ATGTTACC | 0.237
ATGAACTG | 0.0964

Sequence | PBM E-score
ACACGCTC | 0.305
TAGGTATA | -0.0008
AGGCAACC | 0.483
ATAGCGCA | -0.0413
AGAGGCAG | -0.133
ACGATCTC | -0.198
CTTCTAAC | -0.0665
AGTTTTCG | 0.0727
AGGGCACA | 0.3
GTACATAA | 0.306
CTTCTCAC | -0.125
CAGGCAAG | 0.491
ATAGGAAG | -0.0193
CGGCACAC | -0.21
AAACCGAA | -0.0393
CTATGTAC | 0.378
AGCAGGGA | -0.167
TACAAGCA | 0.284
AAGTCCAC | -0.187
ATCCACCC | -0.246
ACTACACG | 0.386
ACAGGCTA | 0.183
ACAGGCAG | 0.239
GAGGGTGA | -0.208
GTGCCTCA | 0.454

Sequence | PBM E-score
GGATTACA | 0.371
CAGGTCGC | -0.225
ATGTGTAG | 0.303
CACAACAC | 0.302
ACCGACCC | -0.256
CTATGTTA | 0.329
CCAAATAG | 0.00768
AGTCTGAA | -0.204
GTTCACGA | -0.101
CGCCCCCG | -0.351
ACGTCCAG | -0.0677
GCGTTTCC | 0.0476
ACACGCTA | 0.356
AAAGCACC | -0.0982
ATTGCCTG | 0.482
CCTTTCTC | -0.0866
AGGACACG | 0.071
AAATTACT | 0.138
CCTTGTAC | 0.272
GCCAAAGA | -0.0826
ATGTAAAA | 0.415
ACCCTTTG | -0.147
AGGTAATG | 0.279
GTAGGTAA | 0.346
AAAGGTAT | 0.102

Sequence | PBM E-score
ATACATCA | 0.16
CTTTCCTA | 0.399
CTAGGCGA | -0.178
ACCTCGCA | -0.0135
GAATCTAA | -0.0012
CCAGTGTA | 0.0502
GCATTAGA | -0.0607
CGTAGGCC | -0.0263
CCAAGCGG | -0.135
AGGGCACT | 0.0516
CCGTTGTA | 0.125
CAACATGA | 0.352
CATAGTGC | 0.117
CGACTAGA | -0.0287
GCTCCTAA | 0.118
AGGCCTTC | -0.154
ACTACATC | 0.173
CTAGATAC | -0.0863
ATGTGTTA | 0.316
AAAACATA | 0.314
AACTAGAT | 0.138
AGTGTTGA | 0.073
AATAGGCT | 0.161
AGAAGAAG | -0.0319
AGTACATG | 0.289

Sequence | PBM E-score
AGGCACGG | 0.491
TACAGCGA | -0.184
GTGATAGA | -0.0161
CCGCGGGA | -0.23
ATACCTGA | 0.0776
AAAAGGCT | 0.0632
CCGGTACG | -0.199
CATGTTAC | 0.332
CTAGGTAA | 0.182
AACGTGTC | 0.273
GGATGTTA | 0.172
GACATATA | 0.125
AAAGGGGG | -0.0401
ACTGTAAA | 0.191
ACACACGC | 0.174
CGGCAATC | -0.109
ACGAACCT | -0.0403
CCAGGAAC | 0.406
CCCCACAA | -0.0534
TGGGTACA | 0.0297
CATTCCGC | -0.146
AGGCCTGA | -0.288
TACATGGA | 0.346
CAGATACG | -0.243
AGAAGGAC | -0.198

Sequence | PBM E-score
CACTTTTA | 0.117
CGCTCCTC | -0.269
ACCCCTTC | 0.129
GCATTCAC | 0.0735
TACACGTA | 0.362
TAAAAGGA | 0.189
GCCCAACA | 0.146
GCCGCTAA | -0.0753
CTTTGTAC | 0.193
GTCACCTA | -0.0234
AGACGTTC | -0.008
AAGATGTA | 0.194
AGATGTAA | 0.272
ACACGGTG | 0.335
GACAGCCA | -0.186
TCTTAACA | 0.346
GCAGGATA | -0.121
CTGCCTTA | 0.059
CTATGAAC | 0.2
